Screening data as filed in PubChem BioAssay.
UGM FP inh = blocks M. tuberculosis UGM enzyme; P9WIQ1; purified UGM, fluorescence polarization probe displacement; inhibition, % at 10 µM; hit rate 0.06% among 320,000; AID 504406; in the data active means inhibition above about 10%, passing the limit was not always enough
Mtb hypoxia inh = inhibitors of hypoxia-regulated fluorescent reporter in Mycobacterium tuberculosis; M. tuberculosis hypoxia-regulated fluorescent reporter, fluorescence; fluorescence inhibition, % (concentration not given with the values); hit rate 0.1% among 300,000; AID 1159583; in the data active means fluorescence inhibition mostly above about 23%, no sharp cut-off; inactive means mostly below about 17%
Rv3671c inh = Rv3671c (M. tuberculosis) protease inhibition | hit rate 0.048% among 320,000 | P9WHR9 | inhibition, % at 5.96 µM; in the data active means inhibition above about 38%;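 further: extracellular domain of Rv3671c used as enzyme; 0% = enzyme with DMSO and 100% = no enzyme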
Target sequence (P9WHR9 whole entry, looked up, the tested form may be a part): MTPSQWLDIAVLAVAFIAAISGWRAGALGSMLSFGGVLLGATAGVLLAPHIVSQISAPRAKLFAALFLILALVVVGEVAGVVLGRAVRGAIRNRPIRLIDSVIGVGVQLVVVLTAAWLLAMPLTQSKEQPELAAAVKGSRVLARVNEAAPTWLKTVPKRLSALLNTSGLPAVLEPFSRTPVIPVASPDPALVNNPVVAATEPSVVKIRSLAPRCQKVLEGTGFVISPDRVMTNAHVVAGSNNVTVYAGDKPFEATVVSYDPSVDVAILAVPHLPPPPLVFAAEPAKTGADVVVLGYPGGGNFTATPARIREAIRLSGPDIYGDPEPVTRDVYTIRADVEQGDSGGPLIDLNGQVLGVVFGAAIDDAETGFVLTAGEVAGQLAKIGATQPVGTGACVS
FadD28 binding = blocks FadD28 binding to the bisubstrate probe; inhibition, % at 12.5 µM; fluorescence polarization; AID 588549; hit rate 0.22% among 360,000; in the data active means inhibition above about 8.5%, passing the limit was not always enough
RecA intein inh = Mtb RecA intein splicing inhibition. inhibition, % (no concentration beside the values). cell-free RecA intein splicing, fluorescence. P9WHJ3. hit rate 0.75% among 290,000. AID 2221; in the data active means inhibition above about 30%;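 further: 0% = vehicle wells and 100% = reference inhibitor control wells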
GFP chromo cs = counter-screen: blocks GFP chromophore formation. cell-free GFP chromophore formation, fluorescence. hit rate 83% among 2,100. EC50, µM. shares compounds with RecA intein inh. AID 434968; call rule not given here
An asterisk follows results filed as active; u = inconclusive; x = no result given; ! = not active in a repeat. A selection: hits, their analogues and other compounds. The true share with any hit is near 0.92%.

SMILES | UGM FP inh | Mtb hypoxia inh | Rv3671c inh | FadD28 binding | RecA intein inh | GFP chromo cs
CCNC(=O)c1ccccc1-c1nc(-c2ccccc2)no1 | 3 | 10 | 4 | 0 | 30* | >38
COC(=O)C(C#N)C(c1cccnc1)c1c(C)[nH][nH]c1=O (stereo not given) | 1 | 15 | 6 | -4 | 85* | 7.8*
CCCOC(=O)C[N+](C)(C)CCOC1CC2CCC1(C)C2(C)C (stereo not given) | -3 | -1 | -7 | -3 | -1 | x
Cc1ccc(N2C(=O)NC(=O)/C(=C/c3ccc(OC(=O)c4cccs4)cc3)C2=O)cc1 | -4 | 5 | -1 | -1 | 34* | 0.82*
Cn1cccc1C(=O)NC(=O)COC(=O)c1ccc(S(C)(=O)=O)c([N+](=O)[O-])c1 | -2 | 2 | -22 | -4 | x | x
Clc1ccc(C=NNc2nc(Cl)nc3ccccc23)cc1 | x | 9 | x | x | x | x
Cc1ccc(S(=O)(=O)N2C(c3ccc(C(C)C)cc3)CC=C(C(=O)O)C2c2ccc(F)cc2)cc1 (stereo not given) | x | 15 | x | x | x | x
COc1ccc(NN=C(N=Nc2nc(C)cc(=O)[nH]2)c2ccccc2)cc1 | x | 14 | x | x | x | x
CCN1C(=O)C2C(c3ccc(-c4ccc(F)cc4)cc3)N[C@@](CC(C)C)(C(=O)OC)C2C1=O (stereo not given in full) | x | 14 | x | x | x | x
Cc1ccc(NC(=O)c2nc(S(=O)(=O)Cc3ccccc3)ncc2Cl)cc1 | -2 | x | 0 | 0 | 66* | 40*
CCOC(=O)c1c(NC(=O)CSc2nnc(-c3c[nH]c4ccccc34)n2CCOC)sc2c1CCCC2 | -3 | 0 | -9 | 0 | 32* | >38
CC[C@@H](CO)NC(=O)[C@@H]1C=C2c3cccc4c3c(cn4C)C[C@H]2N(C)C1 | 3 | x | -22 | -2 | 62*! | >38
Oc1c(Br)cc(Br)cc1C=NN1CCN(Cc2ccccc2)CC1 | x | 3 | x | x | x | x
CCOc1cc(C2C(C#N)=C(N)Oc3n[nH]c(-c4ccccc4)c32)ccc1O (stereo not given) | -1 | 6 | -7 | -4 | 83* | 6.4*
Cc1ccc(S(=O)(=O)N2[C@@H](c3cccc(Cl)c3)C(C(=O)O)=CC[C@H]2c2cccc(C)c2)cc1 | 0 | x | 0 | u | x | x
Cc1[nH]n(-c2ccccc2)c(=O)c1C=NN1CCOCC1 | x | 16 | x | x | x | x
Cn1cc(/C=C/c2cc[n+](C)cc2)c2cc(F)ccc21 | 1 | 22 | -2 | 1 | -5 | x
Cc1ccc(S(=O)(=O)Nc2ccc3c4c(cccc24)CC3)c(C)c1 | -1 | x | -9 | -5 | -1 | x
Cc1ccc(NC(=O)C2=C(c3ccccc3)S(=O)(=O)CCS2(=O)=O)cc1 | -4 | 14 | -2 | -1 | 94* | 1.9*
COc1ccc(N(C(=O)Cc2cccs2)C(C(=O)NC2CCCC2)c2ccncc2)cc1 (stereo not given) | 2 | 12 | 7 | -4 | -5 | x
CC1=NN(Cc2ccccc2)C(=O)C1C(c1ccc(Cl)cc1)C(C#N)C#N (stereo not given) | 2 | 0 | 1 | 0 | 80* | 6.2*
Oc1ccc(O)c2c1C1c3ccccc3C2c2ccccc21 | 1 | x | 8 | x | 44* | 10*
Cc1ccc2c(c1)c1c3n2CCN(C(=O)CCl)C3CCC1 (stereo not given) | 0 | x | 5 | 0 | 73* | 7.3*
COc1ccc(OC)c(NC(=O)Nc2ccc(O)c3ccccc23)c1 | 1 | -1 | -96 | 0 | 78* | 1.2*
Cc1[nH]nc2c1C(c1cnn(C)c1)C(C#N)=C(N)O2 (stereo not given) | 3 | 15 | 5 | -1 | 76* | 23*
SMILES | UGM FP inh | Mtb hypoxia inh | Rv3671c inh | FadD28 binding | RecA intein inh | GFP chromo cs
Cc1ccccc1Nc1c([N+](=O)[O-])cncc1[N+](=O)[O-] | 0 | 4 | 6 | 4 | 15 | x
C/C(CC(=O)Nc1ccccc1[N+](=O)[O-])=N\NC(=O)COc1ccccc1C | -1 | x | -3 | -2 | 69* | 21*
CCOc1cc(/C=C2\C(=O)N(c3ccc(C(N)=O)cc3)N=C2C)ccc1OC(=O)c1cccs1 | -3 | 9 | -189 | 0 | 94* | 3.3*
CN1C(=CC=NNC(=O)c2ccc(O)cc2)C(C)(C)c2ccccc21 | x | -8 | x | x | x | x
COCCNC(=O)c1c(N)n(CCC(C)C)c2nc3ccccc3nc12 | -1 | 0 | -124 | -9 | -316 | x
O=Cc1cn(-c2ccccc2)nc1-c1ccccc1 | 0 | -5 | -5 | -4 | 2 | x
CC(C)Oc1cccc(C(=O)C2CCCN(C(=O)c3csnn3)C2)c1 (stereo not given) | -4 | -2 | -12 | -5 | 52* | >38
Cc1nn(-c2ccccc2)c2c1C(c1ccc(F)cc1F)C(C#N)=C(N)O2 (stereo not given) | -3 | 8 | -11 | -1 | 50* | 3.9*
CCCSc1cc(NCCOC(=O)CCC)c([N+](=O)[O-])c2nonc12 | 1 | 13 | 9 | -1 | 60* | 9.9*
CC(=O)Oc1c(Br)cc(N(C(C)=O)S(=O)(=O)c2ccccc2)c2ccccc12 | 1 | -2 | -59 | -2 | 37* | 5.3*
Cc1nn(-c2ccccc2)c(Cl)c1CN(C(=O)CCl)c1ccc(Cl)cc1 | 1 | 22 | -10 | -17 | 88* | 2.2*
O=S1(=O)CCOCC(Cc2ccccc2)N1Cc1ccc(F)cc1 (stereo not given) | x | 13 | x | x | x | x
CCOc1cc(C(c2c(C)[nH][nH]c2=O)c2c(C)[nH][nH]c2=O)cc(Br)c1OC | 0 | 13 | -3 | -1 | 93* | 0.49*
O=C(NC1CCCCC1)C(c1cccnc1)N(C(=O)CCl)c1ccccc1Cl (stereo not given) | 1 | 6 | 0 | -1 | 10 | x
O=C(c1cccc(C(F)(F)F)c1)C1CCCN(Cc2ncc[nH]2)C1 (stereo not given) | -1 | 9 | 4 | -2 | 38* | >38
O=C1/C(=C\c2cc([N+](=O)[O-])ccc2O)SC(=S)N1Cc1ccc(Cl)cc1 | -4 | 9 | -183 | 8.6* | 52* | 35*
COc1ccc(-c2nnn(CC(=O)NCc3ccc4c(c3)OCO4)n2)cc1OC | -1 | 3 | -9 | -3 | -1 | x
Cc1cccc(CS(=O)(=O)c2ncc(Cl)c(C(=O)Nc3c(C)cccc3C)n2)c1 | -3 | x | -5 | 0 | 46* | 9.9*
COC(=O)[C@@]1(Cc2ccc(OC)cc2)C2c3cc(C(=O)N4CCCC4)n(CCO)c3CC2CN1C(=O)c1ccccc1 (stereo not given in full) | x | 15 | x | x | x | x
CCOc1cc(C(c2c(C)[nH][nH]c2=O)c2c(C)[nH][nH]c2=O)ccc1OCc1ccc([N+](=O)[O-])cc1 | -1 | -2 | -11 | 0 | 99* | 0.33*
O=C(CCl)N1c2ccccc2OCC1c1ccccc1 (stereo not given) | -2 | x | -6 | -2 | 81* | 4.5*
CC(=NNC(=O)CN1CCN(S(=O)(=O)c2ccc(Br)cc2)CC1)c1ccco1 | x | 12 | x | x | x | x
COC(=O)c1ccccc1OC(=O)c1ccc(Br)o1 | -1 | x | 9 | -2 | 38* | >38
COc1ccccc1C(=O)N/C(=N\c1nc(C)cc(C)n1)Nc1ccccc1 | x | 1 | x | x | x | x
CC1=NN(c2ccc(C(=O)O)cc2)C(=O)/C1=C/c1ccc(-c2ccccc2F)o1 | 0 | x | 2 | -1 | 8 | x
CC(NC(=O)/C(C#N)=C/c1ccc(Cl)c([N+](=O)[O-])c1)c1ccccc1 (stereo not given) | 0 | x | -10 | x | 62* | 14*
COc1cc(/C=C/C(=O)OCC(=O)Nc2ccccc2Sc2ccc(Cl)cc2)ccc1O | 2 | -1 | -16 | -7 | 36* | >38
